Reference: PubChem BioAssay AID504660 (National Center for Advancing Translational Sciences (NCATS), 2011)
Where “and” joins values, the source holds several entries; their conditions need not be identical. Identical values can stand only once. The campaign covered roughly 360,000 compounds. About 3,700 (1%) were called active. The sample holds actives, similar compounds and a random draw of the others, so the mix is not that of the screen. Cut-off read from the data, not from the text of the source: active = activation above about 30%; inactive = the rest. A structure can be active in one record and inactive in another.
Note: 0% is about no effect.

Each molecule was assayed against D(1A) dopamine receptor (Homo sapiens) (UniProt P21728) (assay: Allosteric Agonists of the Human D1 Dopamine Receptor: qHTS). Settings: HEK293 T-REx D1 cells, calcium flux, agonist mode; at 2 µM; stronger effect = higher value.
D(1A) dopamine receptor (Homo sapiens), sequence (P21728 whole entry, looked up): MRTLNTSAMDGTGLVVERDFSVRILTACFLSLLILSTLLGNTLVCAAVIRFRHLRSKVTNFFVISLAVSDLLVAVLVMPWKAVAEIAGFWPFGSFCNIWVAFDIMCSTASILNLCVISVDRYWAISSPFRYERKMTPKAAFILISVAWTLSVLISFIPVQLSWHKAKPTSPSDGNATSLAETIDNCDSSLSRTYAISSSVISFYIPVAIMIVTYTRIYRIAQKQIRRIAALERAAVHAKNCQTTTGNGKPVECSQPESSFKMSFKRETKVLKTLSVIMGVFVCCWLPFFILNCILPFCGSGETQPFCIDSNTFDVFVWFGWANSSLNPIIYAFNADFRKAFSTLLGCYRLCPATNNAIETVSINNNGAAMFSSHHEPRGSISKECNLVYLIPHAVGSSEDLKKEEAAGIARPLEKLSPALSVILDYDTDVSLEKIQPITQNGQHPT
Method in brief: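 Tetracycline-induced HEK293 TREx D1 cells, force-coupled to calcium signalling, were dye-loaded with a no-wash calcium kit. Compound was pin-added after a 10 s baseline. Fluorescence was read kinetically at 1 cycle/s for 180 s, with calcium rises flagged as agonism.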
O=C(Nc1ccc(F)cc1F)c1cnn(-c2ccc(F)cc2)c1-n1cccc1 was tested, and the activation was 2.54% (inactive). In the case of CCOC(=O)c1c(C)oc2nc(C)nc(N3CCN(c4ccc(OC)cc4)CC3)c12, the activation was 0.866% (inactive). In the case of CCN(CC)c1ccc2cc(C(N)=O)/c(=N\NC(=O)c3ccncc3)oc2c1, the activation was 68.8% (active). In the case of Cc1c(CCOC(=O)c2cc([N+](=O)[O-])ccc2Cl)sc[n+]1CCCCS(=O)(=O)[O-], the activation was 2.52% (inactive). In the case of COc1ccc(C(=O)C2CCCN(C(=O)c3cnsn3)C2)c(C)c1 (centres undefined), the activation was 2.63% (inactive). COc1c(C(=O)N2CCCC2)ccc2ccccc12 was tested, and the activation was 1.37% (inactive). For O=C(CC(c1cccs1)N1Cc2ccccc2C1=O)Nc1ccc(F)c(F)c1 (centres undefined), the activation was 10.6% (inactive). With O=C(Nc1cccc(-c2nc3ccccc3o2)c1)c1cccc(Br)c1 the activation was 11.1% (inactive). CCOc1ccccc1CNCc1c(C(=O)O)c(C)n(Cc2ccc(C)cc2)c1C was tested, and the activation was 3.68% (inactive). With Cc1noc(/C=C/N(C)C)c1S(=O)(=O)N1CCCC(C(=O)Nc2cccc(F)c2)C1 (centres undefined) the activation was 5.84% (inactive). With O=C(NCc1ccccc1)C(=O)NCC(c1ccco1)S(=O)(=O)c1ccc(Cl)cc1 (centres undefined) the activation was 0.796% (inactive). COc1cccc(CNC(=O)CCc2nc(-c3ccc(C)cc3)no2)c1 was tested, and the activation was 3.85% (inactive). In the case of CSC1=NCCN1C(=O)Cc1cccc2ccccc12, the activation was 1.65% (inactive). For O=C(CCCN1CCc2[nH]c3ccc(F)cc3c2C1)c1ccc(F)cc1, the activation was 56.3% (active). In the case of Cc1ccc(CN2CCC(CNC(=O)c3cnn(-c4ccc(C)cc4)c3C3CCN(C(=O)OC(C)(C)C)CC3)CC2)cc1, the activation was 33.1% (active). For CCN1C(=O)c2ccccc2Sc2ccc(NC(=O)Cc3ccc(OC)cc3)cc21, the activation was 8.31% (inactive). In the case of N=C(N)SCc1cccc2ccccc12, the activation was 47.6% (active). In the case of CCOC(=O)c1c(C)oc2nc(C)nc(N(CC(C)C)CC(C)C)c12, the activation was 5.8% (inactive). With CCCOc1ccc(C(=O)Nc2ccc3oc(-c4cccc(Cl)c4Cl)nc3c2)cc1 the activation was 1.7% (inactive). In the case of Fc1ccccc1CCNc1nnnn1-c1ccccc1, the activation was 5.56% (inactive). In the case of CCOC(=O)/C(C#N)=C/c1ccc(N2CCCCC2)cc1, the activation was 68.9% (active). In the case of O=C(CSc1nc2ccccc2nc1Cc1ccccc1)N1CCCCC1, the activation was 4.62% (inactive). In the case of CSc1ccc(CCNC(=O)c2ccc3c(c2)nc2n3CCOC2)cc1, the activation was 0.926% (inactive). O=C(COC(=O)Cc1ccccc1F)NCCc1ccccc1 was tested, and the activation was 2.43% (inactive). In the case of CCCn1c2ccccc2c2cnn(CC(=O)NCCCOC(C)C)c(=O)c21, the activation was -0.0904% (inactive). For CCOC(=O)N1CCc2c(sc(NCc3cccc(F)c3)c2C(=O)Nc2ccccc2OCC)C1, the activation was -1.06% (inactive). With CC(=O)c1ccc(NC(=O)CSc2nnc(NC(=O)Nc3ccccc3)s2)cc1 the activation was 2.71% (inactive). With COc1cccc(NS(=O)(=O)c2ccc3[nH]cc(C(=O)NCCCOC(C)C)c(=O)c3c2)c1 the activation was 122% (active). In the case of Cc1sc(C2C(C#N)=C(N)N(c3cccc(Cl)c3)C3=C2C(=O)CCC3)cc1CN1CCOCC1 (centres undefined), the activation was -0.583% (inactive). With CCOc1cccc(CC(=O)N2CCc3c([nH]c4ccccc34)C2c2ccc(F)cc2)c1OCC (centres undefined) the activation was 2.49% (inactive). With Cc1ccc(C)c(NC(=O)Cn2ccn(-c3ccc(F)cc3)c(=O)c2=O)c1 the activation was 10.6% (inactive). For CC(C)N(Cc1ccccc1)C(=S)Nc1ccc(OC(F)F)cc1, the activation was 15.8% (inactive). With CCN1CCN(c2ncc3c(n2)CC(c2ccccc2O)CC3=O)CC1 (centres undefined) the activation was 9.15% (inactive). For Cc1ccccc1CN1C(=O)c2ccccc2Sc2ccc(C(=O)NCCCN3CCOCC3)cc21, the activation was 16.6% (inactive) and 53.8% (active). In the case of COc1ccc(-c2c(C)nn3c(N4CCC(C(=O)NCCC(C)C)CC4)cc(C)nc23)cc1OC, the activation was 1.66% (inactive). For CCCN1CN=C(NS(=O)(=O)c2ccc(NC(C)=O)cc2)NC1, the activation was -0.217% (inactive). For CCc1ccc(CNC(=O)c2ccc(CS(=O)c3ccc(Br)cc3)o2)cc1 (centres undefined), the activation was 2.59% (inactive). Cc1ccc(S(=O)(=O)N2[C@@H](c3cccc(Cl)c3)C(C(=O)O)=CC[C@H]2c2ccc(Cl)c(Cl)c2)cc1 was tested, and the activation was 43.2% (active). In the case of CN(C(=O)CN(CCO)CC(=O)N(C)C(C)(C)Cc1ccccc1)C(C)(C)Cc1ccccc1, the activation was 40.5% (active). With CN(C)CCCn1c(-c2ccc(Cl)cc2)csc1=Nc1ccccc1 the activation was 39% (active). For COc1cccc(NC(=O)C2CCN(c3cc(C)nc4c(-c5ccc(Cl)cc5)c(C)nn34)CC2)c1, the activation was 0.702% (inactive). For CC1(C(=O)NCCc2c[nH]c3ccccc23)C=CC2(CCCCC2)N1C(=O)c1ccccc1 (centres undefined), the activation was -1.33% (inactive). For CCOC(=O)c1ccc(N2C(=O)c3n[nH]c(C)c3C2c2ccc(O)c(OC)c2)cc1 (centres undefined), the activation was 0.253% (inactive). In the case of CCc1ccc(/C=N/NC(=O)c2nnn(-c3nonc3N)c2CN2CCc3ccccc32)cc1, the activation was -0.149% (inactive). O=C(CNC(=O)c1ccc(Br)o1)NCC1CCCO1 (centres undefined) was tested, and the activation was 0.969% (inactive). With O=C(C[n+]1cc(Br)cc2ccccc21)c1ccc(F)cc1 the activation was 39.6% (active). With CCCCCn1c(=O)[nH]c2cc(C(=O)Nc3cc(C)cc(C)c3)ccc2c1=O the activation was 0.484% (inactive). For CCOC(=O)c1c(C)[nH]c(CCC(=O)NCCCN2CCN(c3cc(C)ccc3C)CC2)c1C, the activation was 22.5% (inactive). For CCCN(CCC)S(=O)(=O)c1ccc(C(=O)NNC(=O)c2cc(OC)c(OC)c(OC)c2)cc1, the activation was 6.23% (inactive). In the case of CCn1c(=O)c(=O)n(CC)c2cc(N3CCCCC3)c(NC(=O)c3cccc(F)c3)cc21, the activation was -0.479% (inactive). For Cc1nn(C)c(C)c1Sc1ccccc1N, the activation was 37.1% (active). For CCOC(=O)CC1C(=O)NCCN1c1nc2c(C)cccn2c(=O)c1/C=C1\SC(=S)N(C(C)CC)C1=O (centres undefined), the activation was 265% (active). With COc1ccc(CCNC(=O)CCCn2c(=O)c3ccccc3n(Cc3ccc(C)cc3)c2=O)cc1OC the activation was -2.01% (inactive). For Cc1ccccc1CSc1nnc(-c2ccccc2)c(=O)[nH]1, the activation was 0.158% (inactive). In the case of Cc1c(NC(=O)CCCOc2ccccc2)cccc1[N+](=O)[O-], the activation was 0.0331% (inactive). For COc1ccc(-n2c(C)nc3c(cnn3-c3ccc(F)cc3)c2=O)cc1, the activation was 9.13% (inactive). In the case of COc1cc(CN(C(=O)c2ccccc2Br)c2ccccn2)cc(OC)c1OC, the activation was -2.08% (inactive). For Cc1cccc(S(=O)(=O)c2cn(Cc3ccccc3)c3cc(N4CCOCC4)c(F)cc3c2=O)c1, the activation was 1.08% (inactive). In the case of COc1ccccc1Cc1nc2ccccc2nc1SCC(=O)N1CCCc2ccccc21, the activation was 0.349% (inactive). In the case of CCC(NC(=O)c1cc(COc2ccc(F)c(F)c2)on1)c1ccncc1 (centres undefined), the activation was 24.1% (inactive). In the case of CC(=O)N1c2ccccc2N(Cc2ccc([N+](=O)[O-])cc2)C(=O)C1(C)C, the activation was 2.19% (inactive). CC1CCN(S(=O)(=O)c2ccc3c(c2)N(CC(=O)NCc2ccccc2Cl)C(=O)CO3)CC1 was tested, and the activation was -2.16% (inactive). Cc1c2cnn(-c3ccccc3)c(=O)c2c(C)n1CCCC(=O)N1CCN(C)CC1 was tested, and the activation was 0.261% (inactive). For Cc1ccc(Cl)cc1NC(=O)CSc1nc2ccccc2nc1Cc1ccccc1, the activation was 3.58% (inactive). With COc1cc(NS(=O)(=O)c2cccs2)cc(OC)c1 the activation was -0.545% (inactive). COc1cc(CNCCSc2nnnn2C)ccc1OCc1c(F)cccc1Cl was tested, and the activation was 5.58% (inactive). For CCOC(=O)C1CCN(C(=O)C2CCN(S(=O)(=O)c3c(C)noc3C)CC2)CC1, the activation was -2.99% (inactive). With O=c1n(Cc2cccc(C(F)(F)F)c2)c2ccccc2c2nc(-c3ccccc3)nn12 the activation was 5.18% (inactive). In the case of Cc1ccc(NC(=O)c2cn3c4c(ccc(Cl)c4c2=O)OC(C)C3)cc1C (centres undefined), the activation was 2.01% (inactive). With Cc1cccc2cc3c(N)c(C(=O)N4CCCc5ccccc54)sc3nc12 the activation was 60.4% (active). With CC1CN(C(=O)CN2C(=O)NC(C)(c3ccccc3)C2=O)CC(C)O1 (centres undefined) the activation was 0.601% (inactive). For CCOC(=O)c1[nH]c(C)c(CCC(=O)NCc2ccccc2C)c1C, the activation was -0.942% (inactive). In the case of COc1ccc(C(=O)N2CCC(C(=O)Nc3ccc(C)cc3)CC2)cc1, the activation was 1.17% (inactive). For CCOC(=O)c1ccc(NC(=O)CCS(=O)(=O)c2ccc(C)cc2)cc1, the activation was 1.55% (inactive). In the case of FC(F)(F)c1cc(-c2ccco2)nc(NCc2ccc(Cl)cc2)n1, the activation was 7.88% (inactive). In the case of Cc1c(Cl)cccc1-c1ccc(CNCCCSc2nnnn2C)o1, the activation was 68.7% (active). COc1ccccc1N1CCN(C(CNC(=O)C(=O)NCc2ccc(C)cc2)c2cccnc2)CC1 (centres undefined) was tested, and the activation was 3.64% (inactive). Cc1ccc(-c2cc(C(F)(F)F)c(C#N)c(SCC(=O)Nc3ccccc3)n2)cc1 was tested, and the activation was 76.6% (active). With Cc1ccc(C(=O)OCC(=O)Nc2ccc(Cl)cn2)cc1S(=O)(=O)N1CCOCC1 the activation was 5.99% (inactive). For COC(=O)c1cccc(NC(=O)CSc2nc(C)cc(=O)[nH]2)c1, the activation was 1.14% (inactive). For CC(C)/C=N/NC(=O)c1cc(Br)ccc1O, the activation was 32.1% (active). In the case of Cc1ccc(O)c(/C=N/NC(=O)COc2ccc3c(C)cc(=O)oc3c2)c1, the activation was 3.75% (inactive). CC(=O)c1c(C)n(S(=O)(=O)c2ccc(Cl)cc2)c2ccc(NS(=O)(=O)c3ccc(Cl)cc3)cc12 was tested, and the activation was 2.47% (inactive). Cc1cc(C(F)(F)F)c(C#N)c(SCC(=O)NC2CC2)n1 was tested, and the activation was 2.38% (inactive). With O=Cc1cn(-c2ccccc2)nc1-c1ccccn1 the activation was -0.0617% (inactive). Cc1cc(C)cc(NC(=O)C2CCCN2S(=O)(=O)c2cccc3cccnc23)c1 (centres undefined) was tested, and the activation was 34.7% (active). In the case of O=C(NCCCN1CCN(c2ccc(F)cc2)CC1)Nc1ccc([N+](=O)[O-])cc1, the activation was 32.8% (active). For Cc1ccc(C(=O)NC2CCN(C#N)CC2)cc1, the activation was -0.099% (inactive). O=C(/C=C/c1ccc(OCc2c(F)cccc2Cl)cc1)N1CCOCC1 was tested, and the activation was 59.7% (active).
